# From PubChem
# This excerpt belongs to a sample that is enriched for hits.
# Tgondii IFNg – T. gondii growth inhibition with IFN-gamma, primary screen, cell-based; Toxoplasma gondii growth in IFN-gamma-treated host cells; stronger effect = lower value; activity change, negative = inhibition, % (no concentration beside the values); actives 3.8% (n = 69,000); AID 1259416, 2018; in the data active means activity change below about -70%, passing the limit was not always enough;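 further: host cells are HeLa cells infected with Toxoplasma gondii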
# Numbers without * were called inactive; i = inactive; ! = repeats disagree.
SMILES,Tgondii IFNg
CCc1nc(-c2ccc(Cl)cc2)cs1,17.5
Cc1ccc(-c2nnn(CC(=O)Nc3ccc(N4CCCS4(=O)=O)cc3)n2)cc1,4.8
CCn1c(C)nc2cc(NC(=O)Cn3ncc4ccccc4c3=O)ccc21,6.2
Cn1nc(C(=O)NCCc2nc(-c3ccccc3)ncc2C(N)=O)cc1-c1ccc(F)cc1,18.8
CCOC(=O)c1ccc(NC(=O)NCC(c2cccnc2)c2c[nH]c3ccccc23)cc1 (stereo not drawn),49.6
Cc1oc(-c2cccc(Cl)c2)nc1CSc1nc2c(=O)[nH]cnc2n1-c1ccccc1,-84.2*
Cc1nc(-n2cnnc2)ccc1-c1ccc2c(c1)OCO2,-96.6*
Cc1ccc(S(=O)(=O)Nc2ccc(S(=O)(=O)Nc3nc(C)cc(C)n3)cc2)cc1,48.1
CC(=O)Nc1ccc(S(=O)(=O)N2CCC(Cc3cc(N)nc(C)n3)CC2)cc1,-2.6
CN1CCN(c2ncccc2CNC(=O)COCC2CCCO2)CC1 (stereo not drawn),-2.9
CCOC(=O)c1nc(NCc2ccc(CC)cc2)c2ccccc2n1,-44.4
Cc1ccccc1-n1nc(C)c2c1CC(C)(C)CC2=O,-30.1
CCc1cnc(N2CCC3(CC2)OC(C(=O)NCC(C)C)Cn2ccnc23)nc1 (stereo not drawn),-102.9*
c1ccc(-c2c3c(nc4ccccc24)-c2ccccc2C3)cc1,-54.7
COc1cccc2ccc(CN3CCCN(C)C4(CCN(C)CC4)C3)nc12,-33.2
Cc1ccc(C(=O)Nc2c(C(=O)NCc3cccnc3)[nH]c3ccccc23)cc1,-18.5
c1cncc(-c2nc3c(c(NCCn4cccn4)n2)CCNC3)c1,0.7
CCc1cccc(NC(=O)c2nc(Nc3ccccc3)c3ccccc3n2)c1,-72.1*
O=C(NCCc1cccc(F)c1)c1ccc(CSc2ncccn2)o1,16.4
Cc1ccc(NCc2nnc(SCc3nnnn3-c3ccc(Cl)cc3)o2)c(C)c1,-2.4
Cc1ccc(S(=O)(=O)N2CCCn3nnc(Cn4cccn4)c3C2)cc1,6.4
Cc1nc(-c2cc(C(=O)NCCN(C)C)c3ccccn23)cn1Cc1cccnc1,-3.2
CS(=O)(=O)n1c(C(=O)NCc2ccco2)cc2c1c1ccccc1n2CC1CC1,3.2
Cc1ncc(-c2ccncc2)c(-c2ccc(CNC(=O)C3CCOC3)cc2)n1 (stereo not drawn),-38.9
CCc1nc(N2CCOCC2)ncc1C(=O)NCCN1CCc2ccccc21,79.7
SMILES,Tgondii IFNg
CCN1c2cc(C)ccc2-n2cccc2C12CCN(C(=O)Nc1ccc(F)cc1F)CC2,-21.0
COc1ccccc1/C=C/CN1CCNC(C(=O)N2CCCC2)C1 (stereo not drawn),2.1
Cc1nc(C2COCCN2C(=O)CC(C)C)cs1 (stereo not drawn),i
c1ccc(CN2CCN(c3ncnc4ccccc34)CC2)cc1,-85.7*
Cc1cc(C)n(-c2nc3ccccc3s2)n1,416.6
CCn1c(C2CCCN(C(=O)Cc3ccc4c(c3)OCO4)C2)nn(C)c1=O (stereo not drawn),6.9
COc1ccc2c(c1)c(CN(C)Cc1n[nH]c3c1CCCC3)cn2C(C)C,16.7
COc1ccc(C(=O)N(Cc2cccc(OC)c2)C2(C(=O)NCc3ccccc3)CCN(C(C)=O)CC2)cc1,-83.4*
COc1ccc(CNC(=O)c2nnn(Cc3nc(-c4ccc(C)cc4)oc3C)c2C)cc1OC,-86.8*
CN1C(=O)CCc2cc(NS(=O)(=O)Cc3cccc(Cl)c3)ccc21,22.7
Cc1ccc2c(c1)c(Cn1cc(-c3sccc3C)nn1)nn2C,-86.0*
CC(C)(C)c1ccc(S(=O)(=O)Nc2ccc(C34CC5CC(CC(C5)C3)C4)cc2)cc1,-96.2*
Cc1ccc(NC(=O)c2ccoc2)cc1NCC#N,45.0
COc1ccc(NC(=O)CN2C(=O)CCc3cc(S(=O)(=O)N4CCCC4)ccc32)cc1Cl,-33.7
O=C(CN1CCCCC1)Nc1nc(-c2ccccc2)cs1,-5.2
COc1ccc2ccc(OCc3nc(C(=O)N4CCOCC4CO)co3)cc2c1 (stereo not drawn),7.6
CC(=O)c1ccc(OCC(O)CN2CCN(C(c3ccccc3)c3ccccc3)CC2)cc1 (stereo not drawn),-61.2
Cc1oc(-c2cccs2)nc1CN1CCNC(C(=O)N2CCCC2)C1 (stereo not drawn),-43.9
Cc1onc(-c2c(Cl)cccc2Cl)c1C(=O)NC(=S)Nc1ccccc1,-72.6*
Cc1nc(N2CCCC2)nc2c1CCN(c1ncccn1)CC2,352.9
C[C@H](CO)N1C[C@H](C)[C@@H](CN(C)Cc2ccc(Cl)c(Cl)c2)OCCCC[C@H](C)Oc2ccc(NS(=O)(=O)c3cccs3)cc2C1=O,-173.0*
Cc1cccc(C(=O)O/C(=C\c2nc3ccccc3n2C)c2cccc(C)c2)c1,-0.6
Cc1cccc(Nc2nc(C(=O)NCc3ccccc3Cl)nc3ccccc23)c1,-58.9
COC(=O)CN(c1ccc(F)cc1)S(C)(=O)=O,-3.0
COc1ccc(CCN2CCC(Nc3nc4ccccc4n3Cc3ccc(F)cc3)CC2)cc1,-92.5*!
SMILES,Tgondii IFNg
O=C(CCc1cc(=O)[nH]o1)N1C[C@@H]2[C@H](C1)[C@H]1CC[C@@H]2O1,-1.8
COc1ccc(-c2nc(CN3C(=O)C(O)(c4cccc(C)c4)c4ccccc43)c(C)o2)cc1 (stereo not drawn),-36.9
CNC(=O)c1cccc2cc(Oc3ccnc4cc(OCC5(N)CC5)c(OC)cc34)ccc12,-8.1
CN(Cc1ccco1)C[C@H]1OC[C@H]2CCN(Cc3ccsc3)C[C@H]21,23.0
CN(C)C(=O)c1cn(C)nc1CC1CCN(S(=O)(=O)c2ccc(Cl)cc2)CC1,12.7
N#CCCn1nc(-c2cccnc2)oc1=O,52.3
Cc1ccccc1N1CC2(CCN(C(=O)Nc3ccc(F)cc3)C2)CC1=O (stereo not drawn),-17.3
Cc1ccc(-c2nc(Cn3nnc(C(=O)Nc4ccccc4C)c3C)c(C)o2)cc1,-88.5*
c1ccc2c(c1)-c1ccccc1C2c1ccncc1,-26.4
COCc1nnc(NC(=O)c2cc(-c3ccccc3F)no2)s1,106.8
O=C(c1ccc2c(c1)OCO2)N1CCCCC1,-3.9
COc1cc(CNc2ccc3[nH]c(=O)[nH]c3c2)ccc1OCc1ccccc1,162.5
Cc1noc(C)c1NC(=O)Nc1ccc2c(c1)C(=O)N([C@@H](C)CO)C[C@@H](C)[C@H](CN(C)S(=O)(=O)c1cccs1)OCCCC[C@@H](C)O2,i
COc1cc2c(cc1OC)CN(CC(=O)NCCn1ccnc1)CC2,0.8
CCc1cc(CN(C)C(=O)c2cn[nH]n2)on1,13.0
CC(C)N(Cc1ccccc1)C(=O)CN1C(=O)CCc2cc(S(=O)(=O)N3CCCCC3C)ccc21 (stereo not drawn),-41.0
COc1ccc2c(c1)OCC(Cc1ccc(O)c(OC)c1)C2=O (stereo not drawn),1.8
Cc1cc(C)c(NC(=O)c2nc(Nc3ccccc3)c3ccccc3n2)c(C)c1,-77.5*
O=C1NCCN(C(=O)c2ccc(Cl)cc2)C1Cc1ccccc1 (stereo not drawn),-7.8
COc1ccccc1CNC(=O)CC1Nc2c3ccccc3nc(=S)n2C1=O (stereo not drawn),15.5
O=C(CC(=O)c1ccccc1O)c1ccc(F)cc1,-109.5*
CCCCN(C)C(=O)c1cnc(-c2noc3cc(NCC4CC4)ccc23)s1,-81.5*
Cc1oc(-c2ccc(C(=O)NCc3cccc(F)c3)cc2)nc1CN1CCc2ccccc21,-42.9
CCOc1cccc(C2c3[nH]c4ccccc4c3CCN2C(=O)COC)c1 (stereo not drawn),i
O=C(NC(=S)N1CCOCC1)c1ccccc1,23.8
O=S1(=O)Cc2cnc(NCC3CC3)nc2[C@H]2CN(Cc3ccc(F)cc3)C[C@@H]21,-7.3
